# According to PubChem BioAssay AID1159580 (chemical genetic matrix, 2015):
# About 2,000 (36%) of roughly 5,500 compounds were called active. About 18% were inconclusive and are not listed. Some of the results follow. A number with no mark means an inactive call. Cut-off read from the data, not from the text of the source: active = normalized growth mostly below about 0.91 (no sharp cut-off); inconclusive = no clear call, values can overlap the other calls; inactive = mostly above about 0.92.
# Assay: chemical genetic growth profiling, strain panel (AID 1159580);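 note: tested at 20 µM; growth read once vehicle control cultures reached saturation at 30 °C; 1 = growth at the plate median or of vehicle wells; lower values mean less growth of the strain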
# Conditions: growth OD
smiles,measurement,setting,value
CC(=O)N(O)CCCCCNC(=O)CCC(=O)N(O)CCCCCNC(=O)CCC(=O)N(O)CCCCCN,normalized growth,"S. cerevisiae deletion strains, locus YJR066W, strain TOR1, hits give low values",0.95
same,normalized growth,"S. cerevisiae deletion strains, locus YJR075W, strain HOC1, hits give low values",1.01
same,normalized growth,"S. cerevisiae deletion strains, locus YKL009W, strain mrt4, hits give low values",1.01
same,normalized growth,"S. cerevisiae deletion strains, locus YKL068W, hits give low values",1.05
same,normalized growth,"S. cerevisiae deletion strains, locus YKL085W, strain MDH1 (second series), hits give low values",1.02
same,normalized growth,"S. cerevisiae deletion strains, locus YKL085W, strain MDH1, hits give low values",1.02
same,normalized growth,"S. cerevisiae deletion strains, locus YKL160W, strain elf1, hits give low values",0.998
same,normalized growth,"S. cerevisiae deletion strains, locus YKL190W, strain CNB1, hits give low values",1.01
same,normalized growth,"S. cerevisiae deletion strains, locus YKR001C, strain vps1, hits give low values",0.966
same,normalized growth,"S. cerevisiae deletion strains, locus YKR026C, strain gcn3, hits give low values",1.03
same,normalized growth,"S. cerevisiae deletion strains, locus YKR091W, strain srl3, hits give low values",1.01
same,normalized growth,"S. cerevisiae deletion strains, locus YLL001W, strain dnm1, hits give low values",0.991
same,normalized growth,"S. cerevisiae deletion strains, locus YLL026W, hits give low values",0.997
same,normalized growth,"S. cerevisiae deletion strains, locus YLL041C, strain sdh2, hits give low values",1
same,normalized growth,"S. cerevisiae deletion strains, locus YLR027C, strain aat2, hits give low values",1
same,normalized growth,"S. cerevisiae deletion strains, locus YLR039C, strain RIC1, hits give low values",0.997
same,normalized growth,"S. cerevisiae deletion strains, locus YLR058C, strain SHM2, hits give low values",1.01
same,normalized growth,"S. cerevisiae deletion strains, locus YLR102C, strain apc9, hits give low values",1.03
same,normalized growth,"S. cerevisiae deletion strains, locus YLR113W, strain HOG1, hits give low values",1.14
same,normalized growth,"S. cerevisiae deletion strains, locus YLR221C, strain rsa3, hits give low values",1.04
same,normalized growth,"S. cerevisiae deletion strains, locus YLR258W, strain gsy2, hits give low values",1.02
same,normalized growth,"S. cerevisiae deletion strains, locus YLR262C, strain YPT6 (second series), hits give low values",0.995
same,normalized growth,"S. cerevisiae deletion strains, locus YLR262C, strain YPT6, hits give low values",1.08
same,normalized growth,"S. cerevisiae deletion strains, locus YLR268W, strain sec22, hits give low values",0.981
same,normalized growth,"S. cerevisiae deletion strains, locus YLR320W, strain mms22, hits give low values",1.07
same,normalized growth,"S. cerevisiae deletion strains, locus YLR330W, strain CHS5, hits give low values",1.01
same,normalized growth,"S. cerevisiae deletion strains, locus YLR342W, strain FKS1 (second series), hits give low values",0.854
same,normalized growth,"S. cerevisiae deletion strains, locus YLR342W, strain FKS1, hits give low values",0.958
same,normalized growth,"S. cerevisiae deletion strains, locus YLR357W, strain rsc2, hits give low values",0.882
same,normalized growth,"S. cerevisiae deletion strains, locus YLR370C, strain arc18, hits give low values",1
same,normalized growth,"S. cerevisiae deletion strains, locus YLR371W, strain rom2, hits give low values",1.02
same,normalized growth,"S. cerevisiae deletion strains, locus YLR384C, strain iki3, hits give low values",0.991
same,normalized growth,"S. cerevisiae deletion strains, locus YLR418C, strain cdc73, hits give low values",0.864
same,normalized growth,"S. cerevisiae deletion strains, locus YML016C, strain PPZ1, hits give low values",1.01
same,normalized growth,"S. cerevisiae deletion strains, locus YML032C, strain rad52, hits give low values",1.06
same,normalized growth,"S. cerevisiae deletion strains, locus YML120C, strain ndi1, hits give low values",0.993
same,normalized growth,"S. cerevisiae deletion strains, locus YML124C, strain tub3, hits give low values",1.03
same,normalized growth,"S. cerevisiae deletion strains, locus YMR058W, strain fet3, hits give low values",1.02
same,normalized growth,"S. cerevisiae deletion strains, locus YMR078C, strain ctf18, hits give low values",1.04
same,normalized growth,"S. cerevisiae deletion strains, locus YMR125W, strain sto1, hits give low values",1.06
same,normalized growth,"S. cerevisiae deletion strains, locus YMR129W, hits give low values",1.01
same,normalized growth,"S. cerevisiae deletion strains, locus YMR205C, strain PFK2, hits give low values",1.03
same,normalized growth,"S. cerevisiae deletion strains, locus YMR223W, strain ubp8, hits give low values",0.998
same,normalized growth,"S. cerevisiae deletion strains, locus YMR231W, strain pep5, hits give low values",0.983
same,normalized growth,"S. cerevisiae deletion strains, locus YMR307W, strain GAS1, hits give low values",0.809
same,normalized growth,"S. cerevisiae deletion strains, locus YNL067W, strain RPL9B, hits give low values",0.999
same,normalized growth,"S. cerevisiae deletion strains, locus YNL071W, strain lat1, hits give low values",1.04
same,normalized growth,"S. cerevisiae deletion strains, locus YNL128W, strain TEP1, hits give low values",1.01
same,normalized growth,"S. cerevisiae deletion strains, locus YNL153C, strain GIM3, hits give low values",0.99
same,normalized growth,"S. cerevisiae deletion strains, locus YNL183C, strain NPR1, hits give low values",0.995
same,normalized growth,"S. cerevisiae deletion strains, locus YNL209W, strain ssb2, hits give low values",0.917 (active)
same,normalized growth,"S. cerevisiae deletion strains, locus YNL233W, strain BNI4, hits give low values",0.987
same,normalized growth,"S. cerevisiae deletion strains, locus YNL248C, strain rpa49, hits give low values",1.08
same,normalized growth,"S. cerevisiae deletion strains, locus YNL250W, strain rad50, hits give low values",1.08
same,normalized growth,"S. cerevisiae deletion strains, locus YNL271C, strain bni1, hits give low values",0.978
same,normalized growth,"S. cerevisiae deletion strains, locus YNL298W, strain CLA4, hits give low values",1
same,normalized growth,"S. cerevisiae deletion strains, locus YNL307C, strain MCK1, hits give low values",1.03
same,normalized growth,"S. cerevisiae deletion strains, locus YNL322C, strain KRE1 (second series), hits give low values",1.01
same,normalized growth,"S. cerevisiae deletion strains, locus YNR049C, strain mso1, hits give low values",1.01
same,normalized growth,"S. cerevisiae deletion strains, locus YNR052C, strain pop2, hits give low values",1.01
same,normalized growth,"S. cerevisiae deletion strains, locus YOL012C, strain htz1",1.51
same,normalized growth,"S. cerevisiae deletion strains, locus YOL147C, strain pex11, hits give low values",1.02
same,normalized growth,"S. cerevisiae deletion strains, locus YOR001W, strain rrp6, hits give low values",0.96
same,normalized growth,"S. cerevisiae deletion strains, locus YOR061W, strain CKA2, hits give low values",0.996
same,normalized growth,"S. cerevisiae deletion strains, locus YOR069W, strain VPS5, hits give low values",1.01
same,normalized growth,"S. cerevisiae deletion strains, locus YOR070C, strain gyp1, hits give low values",1.01
same,normalized growth,"S. cerevisiae deletion strains, locus YOR080W, strain dia2, hits give low values",0.996
same,normalized growth,"S. cerevisiae deletion strains, locus YOR083W, strain WHI5, hits give low values",0.958
same,normalized growth,"S. cerevisiae deletion strains, locus YOR106W, strain vam3, hits give low values",0.844 (active)
same,normalized growth,"S. cerevisiae deletion strains, locus YOR136W, strain idh2, hits give low values",1.03
same,normalized growth,"S. cerevisiae deletion strains, locus YOR144C, strain elg1, hits give low values",1.02
same,normalized growth,"S. cerevisiae deletion strains, locus YOR184W, strain ser1, hits give low values",0.999
same,normalized growth,"S. cerevisiae deletion strains, locus YOR231W, strain MKK1, hits give low values",1.04
same,normalized growth,"S. cerevisiae deletion strains, locus YOR265W, strain rbl2, hits give low values",1
same,normalized growth,"S. cerevisiae deletion strains, locus YOR270C, strain vph1, hits give low values",0.964
same,normalized growth,"S. cerevisiae deletion strains, locus YOR290C, strain snf2, hits give low values",1.02
same,normalized growth,"S. cerevisiae deletion strains, locus YOR316C, strain cot1, hits give low values",1.04
same,normalized growth,"S. cerevisiae deletion strains, locus YPL051W, strain arl3, hits give low values",1.07
same,normalized growth,"S. cerevisiae deletion strains, locus YPL078C, strain atp4, hits give low values",0.985
same,normalized growth,"S. cerevisiae deletion strains, locus YPL106C, strain sse1, hits give low values",0.953
same,normalized growth,"S. cerevisiae deletion strains, locus YPL240C, strain hsp82, hits give low values",1.01
same,normalized growth,"S. cerevisiae deletion strains, locus YPL256C, strain CLN2, hits give low values",1.09
same,normalized growth,"S. cerevisiae deletion strains, locus YPR119W, strain clb2, hits give low values",1.04
same,normalized growth,"S. cerevisiae deletion strains, locus YPR141C, strain kar3, hits give low values",1.05
same,normalized growth,"S. cerevisiae deletion strains, locus YPR163C, strain tif3, hits give low values",1.03
same,normalized growth,"S. cerevisiae deletion strains, locus YPR167C, strain met16, hits give low values",1.04
same,normalized growth,"S. cerevisiae deletion strains, strain wtn01, hits give low values",0.998
same,normalized growth,"S. cerevisiae strains, strain wild type, hits give low values",1.01
